# PNC assembly inh – High Content Assay for Compounds that inhibit the Assembly of the Perinucleolar Compartment; activity change (PNC), negative = inhibition, % at 10 µM; 140,000 compounds, 3.1% hits; PC3M PTB-GFP, PNC prevalence imaging, 16 h; active compounds read low; AID 2417, 2010;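 active = readout at or below -70, meaning at least 70% loss of cells showing the perinucleolar compartment, a nuclear body marking cancer cells; inconclusive = readout between -30 and a set limit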;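 also: plate controls were DMSO wells for no effect and camptothecin positive control wells for full effect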
#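 Read-out is percentage of cells bearing a perinucleolar compartment, from automated 20x imaging of fixed, Hoechst-stained PC3M PTB-GFP cells. Cells were seeded 4 h, then exposed 16 h to compound (23 nl of library stock) in duplicate plates.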
# 15-hLO-2 inh – qHTS Assay for Inhibitors of 15-hLO-2 (15-human lipoxygenase 2) | Polyunsaturated fatty acid lipoxygenase ALOX15B (Homo sapiens), O15296 | purified 15hLO-2, xylenol orange hydroperoxide absorbance | Potency, µM (titrated, usually from 57.1 µM), for the others: top-dose activity change, negative = inhibition, actives largely listed as inhibitors | 110,000 compounds, 0.56% hits; also: potency is read from the fitted curve at half-maximal effect; nearly all actives have a fitted effect of over 60% in size
#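 Purified human 15hLO-2 (50 nM final) preincubated with compounds 15 min at room temperature in 25 mM Hepes pH 7.5, 0.01% Triton X-100, then 45 uM arachidonic acid added for 90 min; hydroperoxide detected via ferrous/xylenol orange, 573/405 nm absorbance ratio.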
# ALOX12 inhib – qHTS Assay for Inhibitors of 12-hLO (12-human lipoxygenase); Polyunsaturated fatty acid lipoxygenase ALOX12 (Homo sapiens), P18054; purified 12-hLO, xylenol orange hydroperoxide absorbance; Potency, µM (titrated, usually from 57.1 µM), without a hit: at the highest dose activity change, negative = inhibition, actives largely listed as inhibitors; 150,000 compounds, 0.12% hits; also: potency is read from the fitted curve at half-maximal effect; nearly all actives have a fitted effect of over 55% in size
# Target sequence (P18054 whole entry, looked up): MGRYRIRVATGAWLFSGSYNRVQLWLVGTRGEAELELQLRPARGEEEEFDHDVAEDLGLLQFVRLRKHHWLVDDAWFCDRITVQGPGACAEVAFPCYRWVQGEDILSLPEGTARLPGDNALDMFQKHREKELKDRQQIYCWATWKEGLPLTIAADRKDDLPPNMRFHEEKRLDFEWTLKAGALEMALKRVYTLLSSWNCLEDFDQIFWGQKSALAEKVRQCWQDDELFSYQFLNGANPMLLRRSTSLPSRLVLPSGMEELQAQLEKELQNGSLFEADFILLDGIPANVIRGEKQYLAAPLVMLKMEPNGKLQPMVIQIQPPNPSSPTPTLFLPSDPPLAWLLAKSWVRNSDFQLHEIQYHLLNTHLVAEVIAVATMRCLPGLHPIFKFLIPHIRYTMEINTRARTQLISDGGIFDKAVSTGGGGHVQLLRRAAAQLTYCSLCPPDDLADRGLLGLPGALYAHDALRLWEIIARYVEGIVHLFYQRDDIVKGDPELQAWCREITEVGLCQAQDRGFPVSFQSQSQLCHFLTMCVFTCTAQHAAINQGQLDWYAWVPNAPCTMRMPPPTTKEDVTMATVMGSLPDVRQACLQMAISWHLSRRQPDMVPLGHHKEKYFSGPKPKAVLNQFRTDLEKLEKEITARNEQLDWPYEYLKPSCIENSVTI
#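 Lipoxygenase turnover measured by absorbance at 573 and 405 nm after Fe-XO development. Human 12hLO 150 nM, arachidonate 40 uM, pH 7.0 Hepes buffer with detergent; 15 min compound preincubation, 30 min reaction.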
# Active calls of the source: *; ? = inconclusive; / = no result given; [ ] = dose if it differs, or a comment. An excerpt weighted towards active compounds, which were near 3.1% of everything screened. Unless noted, calls follow the shape of the dose curve; as a rule, active = well fitted curve in the direction sought with a large enough effect; inconclusive = small, poorly fitted or top-dose-only effect, or another doubt; inactive = no such curve, though single readings can be large; an effect the other way counts as inactive or inconclusive. Unless noted, % is scaled to controls: 0 for no effect and ±100 for the full control effect.
SMILES,PNC assembly inh,15-hLO-2 inh,ALOX12 inhib
O=C(c1csnn1)N1CCC2(CC1)CN(c1cccc(-c3ccccc3)c1)C2,/,6.1%,-0.4%
Cc1cc(Cl)ccc1OCC(=O)NCc1ccncc1,72.3,12.6%,0.9%
CC1=C/C(=C(/c2ccc(O)c(C)c2)c2ccccc2C(=O)O)C=CC1=O,/,-22.2%[11.4 µM],-25.4%[11.4 µM]
Cc1cccc(NC(=O)CSc2ncnc3c2oc2ccccc23)c1,2.0,-2.1%,-4.1%
COC(=O)[C@@]1(Cc2ccc(OC)cc2)[C@H]2c3cc(C(=O)N4CCCC4)n(CCF)c3C[C@H]2CN1C(=O)c1ccccc1,/,-0.2%,-6.5%
COc1cc(O)c(NC(C)=O)c2nonc12,-87.8*,-21.4%,-6.0%
COc1ccccc1C(c1nnnn1C(C)(C)C)N1CCCc2ccccc21 (centres undefined),?,-8.1%,-4.4%
COc1cccc(-c2cc(NCc3ccccc3)ncn2)c1,/,-5.6%,/
COCCn1c(=O)c(C)nc2cnc(Oc3ccccc3)nc21,/,-9.2%,/
O=C1NC(=O)C(=C2CCCCCC2)S1,-104.7*,/,-1.7%
Cc1cc(C)cc(C(=N)c2ccccc2Cc2cccc3ccccc23)c1,/,2.2%[11.4 µM],-4.0%[11.4 µM]
Cc1ccc(NC(=O)CSC2=C(C#N)C(c3ccc4c(c3)OCO4)CC(=O)N2)cc1C (centres undefined),-100.0*,/,-1.6%
O=C(c1cccs1)N(Cc1nc2sc3c(c2c(=O)[nH]1)CCCC3)C1CCCC1,-92.2*,-7.1%,-19.3%
O=S(=O)(c1ccccc1)N1CCC[C@@]2(CCN(Cc3nccs3)C2)C1,/,8.4%,-0.7%
OC[C@H]1O[C@@H](n2cnc3c(NC4CCCC4)ncnc32)[C@H](O)[C@@H]1O,-114.6*,/,0.1%
O=C(CC(SCCO)c1ccc2c(c1)OCO2)c1cccs1 (centres undefined),-112.0*,4.6%,-10.9%
Cn1c(-c2ccc(Cl)cc2)cnc1N,-25.3,46.1%,4.3%
O=C(O)[C@H]1CCc2ccc3ccccc3c2[C@H]1c1cccc2ccccc12,/,-7.0%[11.4 µM],-2.2%[11.4 µM]
C#C[C@@]1(O)CC[C@@H]2[C@@H]3CCC4=CC(=O)CC[C@@H]4[C@H]3CC[C@]21C,/,3.4%[25.6 µM],-1.6%[25.6 µM]
O=C(O)c1ccc(-c2ccccc2Cl)o1,-7.1,-8.2%,-2.6%
COC(=O)[C@@]1(Cc2ccc(OC)cc2)[C@@H]2[C@@H](CC(=O)[C@H]2CC(=O)C(=O)N2CCCC2)CN1C(=O)c1ccccc1,/,-4.0%,3.5%
O=C(NC(Cc1c[nH]c2ccccc12)C(=O)Nc1ccc(F)c([N+](=O)[O-])c1)c1cccs1 (centres undefined),-119.3*,/,-9.3%
CCOc1nc(Nc2ccc(OC)cc2)nc(OCC)n1,?,0.7%,0.2%
COC(=O)[C@@]1(Cc2ccccc2)[C@H]2c3cc(C(=O)N(C)C)n(CCN4CNCC4=O)c3C[C@H]2CN1C(=O)c1ccccc1,/,3.5%,-1.5%
Cc1csc(SC(C)C(=O)Nc2ccc(Cl)cn2)n1 (centres undefined),3.5,-4.4%,-3.2%
SMILES,PNC assembly inh,15-hLO-2 inh,ALOX12 inhib
COCCN1C(=O)c2ccc(C(=O)NCc3cccnc3)cc2C1=O,-17.9,-2.3%,-0.6%
COc1ccc(N2C(=O)CC(N3CCN(c4ccccc4F)CC3)C2=O)cc1 (centres undefined),-96.8*,-1.7%,-3.0%
CCOc1ccc(C(=O)c2ccc(OC)c(O)c2O)cc1,/,?,-13.5%
O=C(CCCCCn1c(SCc2ccncc2)nc2ccccc2c1=O)NCc1ccco1,-100.0*,/,-2.9%
COc1cc(N=C2C(=O)N3CCCc4cccc2c43)cc(OC)c1,-103.9*,/,0.0%
CN1CCN(C2CC(=O)N(c3ccc4c(c3)OCCO4)C2=O)CC1 (centres undefined),22.7,-4.3%,-0.2%
O=C(CSc1nc2ccccc2c(=O)n1CCCC(=O)N1CCCC1)NCc1ccco1,52.0,-9.1%,0.7%
CC[N+]1(C)[C@@H]2CC[C@H]1CC(OC(=O)[C@H]1CC[C@@](C(=O)OC3C[C@H]4CC[C@@H](C3)[N+]4(C)CC)(c3ccccc3)c3ccccc31)C2 (some centres undefined),/,8.4%[25.6 µM],-1.0%[25.6 µM]
CCC(=O)Nc1nnc(C)s1,-105.7*,/,3.5%
CCCCC(C=O)NC(=O)C(CC(C)C)NC(=O)OCc1ccccc1 (centres undefined),/,1.6%,-6.8%
C[C@]12CC[C@H]3c4ccc(O)cc4CC[C@@H]3[C@H]1C/C(=N/O)[C@H]2O,/,-10.2%[11.4 µM],-10.2%[11.4 µM]
COCCn1c(=O)cnc2cnc(Nc3cccc(OC)c3)nc21,/,-11.7%,/
Cc1cc2nc(-c3ccc(SCC(=O)N4CCOCC4)nc3)[nH]c2cc1C,-89.2*,5.5%,2.0%
Cc1cccn2c(=O)c3cc(C#N)c(=NC(=O)c4ccncc4)n(Cc4ccco4)c3nc12,/,/,-7.0%
NNC(=O)c1ccc(OCc2nc3ccccc3[nH]2)cc1,/,24.1%[11.4 µM],-2.4%[11.4 µM]
O=C(NCc1ccco1)c1ccc(N2CCCCC2)c([N+](=O)[O-])c1,?,/,-2.0%
COc1ccccc1CNc1nc(-c2ccc3c(c2)OCO3)nc2ccccc12,/,5.1%,/
COc1nn(C(C)C(=O)N2N=C(C(F)F)CC2(O)C(F)F)cc1[N+](=O)[O-] (centres undefined),?,/,2.8%
O=C(NNS(=O)(=O)c1ccc([N+](=O)[O-])cc1)c1cnn(-c2ccccc2)c1-n1cccc1,-100.0*,/,0.7%
CCc1cc[n+](C2=C([O-])c3ccccc3C(=O)/C2=N\S(=O)(=O)c2cccs2)cc1,?,/,-7.6%
Cc1cccc(NC(=O)/C(C#N)=C\c2cccnc2)c1,2.3,-22.2%,0.5%
COc1cc(Cn2c(-c3nonc3N)nc3ccccc32)ccc1C,?,-2.3%,-6.4%
Cc1ccccc1NC(=O)C1CCN(c2cc(-c3ccccc3)nc3ncnn23)CC1,-113.7*,/,1.6%
CCCC[C@H]1C[C@@H]1[C@@H]1N(P(=O)(c2ccccc2)c2ccccc2)C[C@@](O)(c2ccccc2)CC12CC2,/,14.6%,-6.0%
COc1ccccc1Nc1ncccc1C(=O)O,-100.0*,-3.6%,9.2%
SMILES,PNC assembly inh,15-hLO-2 inh,ALOX12 inhib
CC1(C)CC(=O)C(C=Nc2ccc(O)cc2)=C(O)C1,-26.7,-0.1%,0.9%
CN(C)C(=O)[C@]1(C)C[C@H]1[C@H](NC(=O)CNC(=O)[C@@H]1CCCN1C(=O)[C@]1(C)C[C@H]1[C@H](NC(=O)OCc1ccccc1)c1ccccc1)c1ccccc1,/,0.4%,-0.1%
CCn1ncc(C(=O)Nc2cccc(Cl)c2)c1C,-88.6*,/,0.3%
NCCSS(=O)(=O)CCN,/,-5.7%[11.4 µM],12.7%[11.4 µM]
COCCn1c(=O)c(C)nc2cnc(Nc3ccccc3)nc21,/,-9.1%,/
COc1ccc(C2C(C(C)=O)=C(O)C(=O)N2C)c(OC)c1 (centres undefined),-127.2*,6.5%,3.7%
O=C(COC(=O)c1ccc(Br)o1)Nc1ccc(S(=O)(=O)N2CCCC2)cc1,-80.1*,2.1%,-0.4%
CCOc1ccc2c(ccc(/C=C\c3cc(C)c4cccnc4c3O)[n+]2C)c1,/,37.5%[11.4 µM],-15.6%[11.4 µM]
Cc1cc(C)n(-c2ccc(C(=O)OCC(=O)Nc3ccc([N+](=O)[O-])cc3)cc2)n1,?,/,-3.5%
C[C@H](C(=O)c1ccccc1)[C@@H](c1ccccc1)N1CCOCC1,/,-1.8%[11.4 µM],7.0%[11.4 µM]
Cc1cccc2c(=O)c(C(=O)NCCCN3CCOCC3)c[nH]c12,-100.0*,/,-4.3%
CCCCc1ccc(-c2csc(/C(C#N)=C/c3ccc(C)o3)n2)cc1,31.4,-24.4%,-6.5%

# Bioassay records as filed in PubChem BioAssay.
